Reference: PubChem BioAssay (EPA / NIEHS)
Where “and” joins values, the source holds several entries; their conditions need not be identical. Equal entries are not always repeated. Some compounds were tested as several samples or in several runs, with calls that do not always agree. Calls of active or inactive are those of the source. How the source made its calls: active means hit-call score of the fitted dose curve at least 0.9, where 1 is the maximum; inactive means score below 0.9.

What was measured:
[1] = ATG_DR4_LXR_CIS: Attagene CIS-FACTORIAL HepG2 Assay for human Liver X Receptor (LXR), DR4 submotif (AID 2282929); details: HepG2 Attagene DR4 cis-reporter, mRNA transcription; AC50: actives raise or lower the signal unless noted; outcome: actives raise or lower the signal unless noted
Summary of the method: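 Cells were transfected with multiple reporter transcription units, exposed to chemicals for 24 hours, then lysed for RNA. Reporter mRNA induction was measured by RT-PCR with capillary electrophoresis detection and fitted in both directions relative to DMSO.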

[2] = target: Aryl hydrocarbon receptor (Homo sapiens) (UniProt P35869); assay: ATG_Ahr_CIS: Attagene CIS-FACTORIAL HepG2 Assay for human Aryl Hydrocarbon Receptor (Ahr) (AID 2282930); details: HepG2 AhR cis-factorial reporter transcription; actives raise or lower the signal
Summary of the method: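 HepG2 cells transiently transfected with cis-element-driven multiplexed reporter units; endogenous AhR activity read as reporter mRNA 24 h after dosing, via RT-PCR, 6-FAM labelling, HpaI digestion and capillary electrophoresis. Bidirectional fit relative to DMSO.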

[3] = ATG_AP_1_CIS: Attagene CIS-FACTORIAL HepG2 Assay for human Activator Protein 1 (AP-1) (AID 2282931); details: HepG2 Attagene cis-factorial AP-1 reporter mRNA; actives raise or lower the signal
Summary of the method: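 Endogenous transcription-factor activity in human HepG2 liver cells is read through a cis-promoter reporter transcript, sampled 24 h after dosing. Detection uses RT-PCR with capillary electrophoresis; values come from bidirectional fitting relative to DMSO.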

[4] = ATG_BRE_CIS: Attagene CIS-FACTORIAL HepG2 Assay for human Bone Morphogenetic Protein (BMP) Response Element (BRE) (AID 2282933); details: HepG2 BMP response element reporter, Attagene transcription factor profiling; actives raise or lower the signal
Summary of the method: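 Fluorescence-labelled reporter cDNA fragments, separated by capillary electrophoresis, gave the signal for this component of a 52-readout multiplex. HepG2 cells were transfected, exposed to chemicals for 24 h, and compared with DMSO using bidirectional fitting.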

[5] = target: Retinoic acid receptor alpha (Homo sapiens) (UniProt P10276); assay: ATG_DR5_RAR_CIS: Attagene CIS-FACTORIAL HepG2 Assay for human Retinoic Acid Receptor Alpha (RARE), DR5 submotif (AID 2282934); details: HepG2 Attagene cis-factorial RARE DR5 reporter, mRNA; actives raise or lower the signal;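 on AC50: reporter responds to endogenous RAR alpha beta and gamma in HepG2 not RARA alone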
Summary of the method: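 HepG2 cells transiently transfected with multiplexed reporter units; DR5 cis-element drives reporter through endogenous transcription factors. After 24 h dosing, reporter mRNA quantified by RT-PCR, fluorescent labeling, HpaI digestion and capillary electrophoresis; bidirectional fitting versus DMSO.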

[6] = target: Transcription factor E2F1 (Homo sapiens) (UniProt Q01094); assay: ATG_E2F_CIS: Attagene CIS-FACTORIAL HepG2 Assay for human E2F Transcription Factor 1 (AID 2282935); details: HepG2 Attagene cis-reporter, E2F reporter RNA transcripts; actives raise or lower the signal
Summary of the method: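 Transient MRTU transfection of HepG2; 24 h compound exposure; RNA → oligo(dT) RT → PCR → FAM label → HpaI cut → CE fluorescence. Gain/loss of signal fit against DMSO.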

[7] = ATG_E_Box_CIS: Attagene CIS-FACTORIAL HepG2 Assay for human Enhancer Box (E-box) (AID 2282936); details: HepG2 E-box cis-reporter transcription, actives raise or lower the signal
Summary of the method: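 Transiently transfected HepG2, endogenous TF-driven reporters, 24 h dosing. Readout: RT-PCR plus capillary electrophoresis of fluorescent reporter fragments. Gain or loss of signal fitted bidirectionally against DMSO baseline.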

[8] = ATG_M_61_CIS: Attagene CIS-FACTORIAL HepG2 Assay for M61 Transcription Factor (Internal Marker) (AID 2282937); details: HepG2 Attagene CIS-FACTORIAL M61 internal marker reporter; actives raise or lower the signal
Summary of the method: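 Cells were transfected with reporter units under cis-regulatory promoters, treated with chemicals for 24 h, then lysed for RNA. Reporter transcripts were quantified by RT-PCR and capillary electrophoresis, and activity was fitted bidirectionally against DMSO.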

[9] = ATG_EGR_CIS: Attagene CIS-FACTORIAL HepG2 Assay for human Early Growth Response 1 (EGR1) (AID 2282938); details: HepG2 Attagene CIS-FACTORIAL EGR reporter mRNA; actives raise or lower the signal
Summary of the method: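 Endogenous TF activity in HepG2 liver cells was gauged through cis-promoter reporter constructs transiently transfected. After 24 h dosing, reporter mRNA was quantified by RT-PCR and capillary electrophoresis, and curves fitted in both directions versus DMSO.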

[10] = ATG_M_19_CIS: Attagene CIS-FACTORIAL HepG2 Assay for M19 Transcription Factor (Internal Marker) (AID 2282939); details: HepG2 Attagene CIS-FACTORIAL M19 internal marker reporter; actives raise or lower the signal
Summary of the method: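 HepG2, MRTU transient transfection, 24 h dosing. Total RNA → RT-PCR → 6-FAM primer extension → HpaI digest → CE fluorescence. Bidirectional curve fit, DMSO negative control.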

[11] = ATG_Ets_CIS: Attagene CIS-FACTORIAL HepG2 Assay for human Erythroblast Transformation Specific (ETS) (AID 2282941); details: HepG2 ETS cis-reporter transcription; AC50: actives raise or lower the signal unless noted; outcome: actives raise or lower the signal unless noted
Summary of the method: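 RT-PCR/capillary electrophoresis fluorescence read-out of reporter mRNA; HepG2 transient multi-reporter transfection; 24 h compound exposure; gain or loss of signal fitted bidirectionally relative to DMSO.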

[12] = target: Hepatocyte nuclear factor 3-beta (Homo sapiens) (UniProt Q9Y261); assay: ATG_FoxA2_CIS: Attagene CIS-FACTORIAL HepG2 Assay for human Forkhead box A2 (FOXA2) (AID 2282942); details: HepG2 cis-reporter transcription factor activity, 24 h; actives raise or lower the signal
Summary of the method: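 Endogenous transcription factor activity was read in HepG2 cells carrying transiently transfected cis-promoter reporter units. After 24 h dosing, reporter mRNA was quantified by RT-PCR and capillary electrophoresis, and values fitted bidirectionally versus DMSO.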

[13] = ATG_FoxO_CIS: Attagene CIS-FACTORIAL HepG2 Assay for human Forkhead box O (FoxO) (AID 2282943); details: HepG2 Attagene cis-reporter, FoxO element, mRNA; actives raise or lower the signal
Summary of the method: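 HepG2 cells transiently transfected with cis-element-driven reporter units report endogenous FoxO activity. After 24 h chemical exposure, reporter mRNA quantified by RT-PCR, fluorescent labeling, HpaI digestion and capillary electrophoresis; bidirectional fit versus DMSO.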

[14] = ATG_GATA_CIS: Attagene CIS-FACTORIAL HepG2 Assay for human GATA Binding Protein (AID 2282944); details: HepG2 GATA cis-element reporter, Attagene multiplex mRNA; actives raise or lower the signal
Summary of the method: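 Cells: HepG2, transiently transfected with cis-regulated reporter transcription units. Exposure: 24 h. Detection: RT-PCR plus capillary electrophoresis of FAM-labeled fragments. Analysis: bidirectional, DMSO as baseline.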

[15] = ATG_GLI_CIS: Attagene CIS-FACTORIAL HepG2 Assay for human Zinc Finger Protein GLI1 (AID 2282945); details: HepG2, Attagene cis-factorial reporter mRNA, GLI element; actives raise or lower the signal
Summary of the method: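 Transiently transfected HepG2 cells report endogenous transcription factor activity via cis-element-driven reporter units. After 24 h compound exposure, reporter mRNA was measured by RT-PCR with capillary electrophoresis; bidirectional fitting against DMSO baseline.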

[16] = target: Bile acid receptor (Homo sapiens) (UniProt Q96RI1); assay: ATG_IR1_CIS: Attagene CIS-FACTORIAL HepG2 Assay for human Nuclear Receptor Subfamily 1 Group H Member 4 (NR1H4), IR1 submotif (AID 2282946); details: IR1 reporter transcription, actives raise or lower the signal
Summary of the method: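 Fluorescence of capillary-separated, HpaI-digested RT-PCR reporter products gave IR1-element mRNA induction in HepG2 cells 24 h after dosing. Endogenous transcription factors drove the cis-regulated reporters; activity was fitted bidirectionally against DMSO.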

[17] = ATG_GRE_CIS: Attagene CIS-FACTORIAL HepG2 Assay for human Glucocorticoid Response Elements (GRE) (AID 2282947); details: HepG2 GRE cis-reporter, Attagene multiplex mRNA; AC50: actives raise or lower the signal unless noted; outcome: actives raise or lower the signal unless noted
Summary of the method: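 Read-out: fluorescent reporter-transcript fragments separated by capillary electrophoresis after RT-PCR. Transiently transfected HepG2 cells carrying cis-element-driven reporter units were dosed for 24 h; gain or loss of signal fitted against DMSO control.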

[18] = ATG_ISRE_CIS: Attagene CIS-FACTORIAL HepG2 Assay for human Interferon Regulatory Factor 1 (IRF1) binding to an Interferon-Stimulated Response Element (ISRE) (AID 2282948); details: HepG2 ISRE cis-reporter (Attagene), mRNA transcription readout; actives raise or lower the signal
Summary of the method: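 Read-out: fluorescent RT-PCR products resolved by capillary electrophoresis, reporting endogenous transcription factor activity via ISRE-driven reporter mRNA in transfected HepG2 cells dosed for 24 h; gain or loss fitted relative to DMSO.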

[19] = ATG_AP_2_CIS: Attagene CIS-FACTORIAL HepG2 Assay for human Activator Protein 2 (AP-2) (AID 2282932); details: HepG2 AP-2 cis-reporter, Attagene transcription factor profiling; AC50: actives raise or lower the signal unless noted; outcome: actives raise or lower the signal unless noted
Summary of the method: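 Read-out: fluorescent reporter mRNA via RT-PCR and capillary electrophoresis, 24 h post-dose in transiently transfected HepG2. Endogenous factors drive cis-promoter reporters; gain or loss of signal fitted bidirectionally against DMSO.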

[20] = ATG_ERE_CIS: Attagene CIS-FACTORIAL HepG2 Assay for Estrogen Response Element (ERE) (AID 2282940); details: HepG2 ERE cis-reporter, Attagene RNA transcript; actives raise or lower the signal
Summary of the method: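 After a 24 h chemical treatment, RNA from reporter-transfected HepG2 cells is reverse-transcribed, PCR-amplified and fluorescently labelled. Fragments separated by capillary electrophoresis give reporter signal; DMSO serves as negative control.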

Measured: AC50

Sequence of Hepatocyte nuclear factor 3-beta (Homo sapiens) (Q9Y261 whole entry, looked up): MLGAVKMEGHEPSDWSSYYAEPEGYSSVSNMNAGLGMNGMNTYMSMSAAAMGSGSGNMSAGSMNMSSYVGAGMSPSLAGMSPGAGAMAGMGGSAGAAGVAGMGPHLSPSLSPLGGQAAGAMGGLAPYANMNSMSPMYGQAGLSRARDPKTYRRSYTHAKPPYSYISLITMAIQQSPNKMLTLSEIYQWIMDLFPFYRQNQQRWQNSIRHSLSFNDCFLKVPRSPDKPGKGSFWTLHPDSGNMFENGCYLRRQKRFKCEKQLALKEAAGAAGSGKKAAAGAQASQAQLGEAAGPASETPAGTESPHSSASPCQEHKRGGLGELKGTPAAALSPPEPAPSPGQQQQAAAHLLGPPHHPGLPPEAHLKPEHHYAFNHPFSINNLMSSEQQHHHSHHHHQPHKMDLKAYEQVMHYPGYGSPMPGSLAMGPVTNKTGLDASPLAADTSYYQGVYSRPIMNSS
Sequence of Transcription factor E2F1 (Homo sapiens) (Q01094 whole entry, looked up): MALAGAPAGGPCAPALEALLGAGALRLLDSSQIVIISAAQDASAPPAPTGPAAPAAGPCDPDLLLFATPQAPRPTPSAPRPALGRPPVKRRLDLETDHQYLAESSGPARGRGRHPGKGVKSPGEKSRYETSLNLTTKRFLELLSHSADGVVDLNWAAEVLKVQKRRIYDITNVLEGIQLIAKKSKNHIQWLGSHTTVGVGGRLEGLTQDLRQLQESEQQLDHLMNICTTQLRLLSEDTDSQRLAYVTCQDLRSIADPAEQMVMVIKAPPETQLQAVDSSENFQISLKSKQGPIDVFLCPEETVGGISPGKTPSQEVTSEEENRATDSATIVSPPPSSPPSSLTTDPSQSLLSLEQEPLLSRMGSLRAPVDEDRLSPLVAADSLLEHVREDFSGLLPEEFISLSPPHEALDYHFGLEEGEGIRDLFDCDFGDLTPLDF
Sequence of Retinoic acid receptor alpha (Homo sapiens) (P10276 whole entry, looked up): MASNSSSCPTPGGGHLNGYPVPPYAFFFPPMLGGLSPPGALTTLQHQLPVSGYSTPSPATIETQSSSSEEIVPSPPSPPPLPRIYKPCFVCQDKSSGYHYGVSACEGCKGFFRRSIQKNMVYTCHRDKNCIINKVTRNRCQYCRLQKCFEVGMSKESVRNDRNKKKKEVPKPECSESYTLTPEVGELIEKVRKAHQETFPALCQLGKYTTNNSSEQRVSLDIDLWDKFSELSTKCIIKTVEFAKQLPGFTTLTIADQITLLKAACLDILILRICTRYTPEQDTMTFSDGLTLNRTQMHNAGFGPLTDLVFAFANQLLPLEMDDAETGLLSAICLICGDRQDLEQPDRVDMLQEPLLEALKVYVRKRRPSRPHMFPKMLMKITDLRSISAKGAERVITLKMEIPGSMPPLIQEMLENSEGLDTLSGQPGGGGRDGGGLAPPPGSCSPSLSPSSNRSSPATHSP
Sequence of Bile acid receptor (Homo sapiens) (Q96RI1 whole entry, looked up): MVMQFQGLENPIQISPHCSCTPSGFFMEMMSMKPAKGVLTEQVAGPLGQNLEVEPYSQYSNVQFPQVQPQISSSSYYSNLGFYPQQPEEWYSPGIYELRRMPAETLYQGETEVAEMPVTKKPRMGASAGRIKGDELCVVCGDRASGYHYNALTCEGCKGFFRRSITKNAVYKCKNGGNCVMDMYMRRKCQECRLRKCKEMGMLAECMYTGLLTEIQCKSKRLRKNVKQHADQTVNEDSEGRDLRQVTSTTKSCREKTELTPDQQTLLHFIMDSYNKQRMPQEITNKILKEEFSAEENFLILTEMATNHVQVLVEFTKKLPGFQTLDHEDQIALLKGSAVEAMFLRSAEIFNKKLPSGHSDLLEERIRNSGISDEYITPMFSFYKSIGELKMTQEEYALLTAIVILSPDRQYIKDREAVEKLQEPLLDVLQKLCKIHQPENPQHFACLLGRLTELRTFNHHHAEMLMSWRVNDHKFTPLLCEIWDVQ
Sequence of Aryl hydrocarbon receptor (Homo sapiens) (P35869 whole entry, looked up): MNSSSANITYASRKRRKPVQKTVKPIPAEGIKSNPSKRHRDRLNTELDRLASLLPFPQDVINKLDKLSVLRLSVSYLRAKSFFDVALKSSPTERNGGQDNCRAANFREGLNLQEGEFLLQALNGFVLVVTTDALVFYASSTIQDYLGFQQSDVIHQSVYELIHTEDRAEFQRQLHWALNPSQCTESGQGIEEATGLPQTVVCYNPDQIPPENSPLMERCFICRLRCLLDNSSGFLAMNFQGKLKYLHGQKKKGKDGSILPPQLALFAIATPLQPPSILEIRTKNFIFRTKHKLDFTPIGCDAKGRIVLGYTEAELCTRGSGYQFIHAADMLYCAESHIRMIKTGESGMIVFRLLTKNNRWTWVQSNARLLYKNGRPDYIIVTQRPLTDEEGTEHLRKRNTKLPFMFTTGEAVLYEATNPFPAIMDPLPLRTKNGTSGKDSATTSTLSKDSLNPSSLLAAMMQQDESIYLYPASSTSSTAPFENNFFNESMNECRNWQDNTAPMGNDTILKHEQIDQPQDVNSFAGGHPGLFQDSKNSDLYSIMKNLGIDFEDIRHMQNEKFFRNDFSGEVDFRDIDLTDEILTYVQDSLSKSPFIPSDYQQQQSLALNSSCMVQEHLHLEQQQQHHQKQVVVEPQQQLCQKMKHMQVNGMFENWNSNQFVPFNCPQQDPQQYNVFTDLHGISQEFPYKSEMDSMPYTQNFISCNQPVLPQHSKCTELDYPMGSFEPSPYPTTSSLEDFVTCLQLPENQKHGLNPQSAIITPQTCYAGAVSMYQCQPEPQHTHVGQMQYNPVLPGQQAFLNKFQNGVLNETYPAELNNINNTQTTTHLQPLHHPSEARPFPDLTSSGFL

O=C(NO)c1ccccc1
active: [1] 26.6 µM [middle of 4 runs] | [2] 19 µM and 22.3 µM | [3] 26.5 µM [middle of 4 runs] | [4] 21 µM [middle of 4 runs] | [5] 13.7 µM [middle of 4 runs] | [7] 27.9 µM [middle of 4 runs] | [16] 10.8 µM and 19.5 µM | [18] 44.4 µM [middle of 4 runs]
inactive: [2] | [6] | [8] | [9] | [10] | [11] | [12] | [13] | [14] | [15] | [16] | [17]

c1cnc2c(c1)ccc1cccnc12
active: [19] 5.84 µM | [7] 5.67 µM and 3.9 µM | [18] 7.67 µM and 7.15 µM
inactive: [1] | [2] | [3] | [19] | [4] | [5] | [6] | [8] | [9] | [10] | [11] | [12] | [13] | [14] | [15]

C=C(c1ccc(C(=O)O)cc1)c1cc2c(cc1C)C(C)(C)CCC2(C)C
inactive: [1] | [2] | [3] | [4] | [6] | [7] | [8] | [9] | [10] | [20] | [11] | [13] | [14] | [15] | [17] | [18]
active: [1] 2.99 µM | [3] 11.4 µM | [19] 18.3 µM and 34.7 µM | [6] 31 µM | [7] 19 µM | [9] 11.1 µM | [10] 34.1 µM | [20] 0.0545 µM | [14] 35.6 µM | [15] 28.6 µM | [18] 16.8 µM

C=Cc1ccc(O)c(OC)c1
inactive: all assays above

OCC1CCC(CO)CC1 (centres undefined)
active: [20] 23.2 µM
inactive: all other assays above

FC(F)(F)N1C(F)(F)C(F)(F)OC(F)(F)C1(F)F
inactive: all assays above

NNc1nc(-c2ccc([N+](=O)[O-])cc2)cs1
active: [3] 10.6 µM | [4] 18.3 µM
inactive: all other assays above

O=C(O)CN(CCCN(CC(=O)O)CC(=O)O)CC(=O)O
active: [1] 6.63 µM | [9] 6.32 µM
inactive: all other assays above

O=C(C=C(O)C(F)(F)F)C(F)(F)F
inactive: all assays above

OCCN1CN(CCO)CN(CCO)C1
active: [1] 63.4 µM | [19] 143 µM | [5] 144 µM | [9] 173 µM | [15] 162 µM | [18] 159 µM
inactive: all other assays above

Cc1cc(C(C)(C)C)c(O)c(C(C)(C)C)c1
inactive: [1] | [2] | [4] | [6] | [7] | [8] | [9] | [11] | [13] | [14] | [15] | [16] | [18]
active: [1] 33.4 µM | [3] 50.7 µM and 80.6 µM | [7] 56.6 µM | [11] 33.4 µM | [15] 97.4 µM | [16] 60 µM

O=C1OC2(c3ccccc31)c1cc(I)c(O)c(I)c1Oc1c2cc(I)c(O)c1I
inactive: [1] | [3] | [19] | [4] | [5] | [6] | [7] | [8] | [9] | [10] | [11] | [12] | [13] | [15] | [18]
active: [2] 15.4 µM and 27.3 µM and 27.9 µM | [4] 88.1 µM and 82.7 µM | [7] 34.6 µM | [9] 36.1 µM and 29.8 µM | [12] 29.9 µM
